Bioassay records: PubChem, National Center for Advancing Translational Sciences (NCATS)
NPC1 prom act: NPC1 promoter activation; Huh7 NPC1 promoter luciferase reporter, 24 h; Potency, µM (series often up to 9.22 µM), hits mostly activators; hit rate 2.4% among 320,000; note: nearly all actives have a fitted effect of over 60% in size
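Stable NPC1-promoter luciferase Huh7 line; cpd (DMSO) 24 h, 37 °C, 5% CO2; Amplite luciferase reagent 10 min RT; luminescence readout. qHTS format.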
FLuc modulator: firefly luciferase modulation, counter-screen for miR-21 project; purified FLuc, Km substrates, luminescence inhibition; Potency, µM (highest dose often 57.5 µM), most hits filed as inhibitors; hit rate 6.9% among 360,000; note: nearly all actives have a fitted effect of over 55% in size
Target sequence (P08659 whole entry, looked up): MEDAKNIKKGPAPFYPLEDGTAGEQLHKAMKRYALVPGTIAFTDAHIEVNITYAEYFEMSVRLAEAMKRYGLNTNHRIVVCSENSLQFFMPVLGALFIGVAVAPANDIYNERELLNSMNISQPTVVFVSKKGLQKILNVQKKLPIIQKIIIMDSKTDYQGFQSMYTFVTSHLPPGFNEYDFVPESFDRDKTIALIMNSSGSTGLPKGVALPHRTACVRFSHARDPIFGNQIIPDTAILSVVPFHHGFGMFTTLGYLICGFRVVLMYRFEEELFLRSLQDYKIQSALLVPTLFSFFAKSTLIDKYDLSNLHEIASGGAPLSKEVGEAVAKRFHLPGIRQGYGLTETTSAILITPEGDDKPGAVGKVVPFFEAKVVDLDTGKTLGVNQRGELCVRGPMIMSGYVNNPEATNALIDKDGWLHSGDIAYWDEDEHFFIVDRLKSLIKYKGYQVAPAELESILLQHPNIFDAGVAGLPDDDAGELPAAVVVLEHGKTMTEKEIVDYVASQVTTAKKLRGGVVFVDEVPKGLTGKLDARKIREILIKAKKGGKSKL
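Biochemical qHTS of compounds, final roughly 60 µM downward over six points, against 10 nM purified firefly luciferase using Km concentrations of substrates (10 uM D-luciferin, 10 uM ATP) in Tris acetate pH 7.5 buffer; luminescence output.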
ELG1 genotoxic: genotoxicity induction in ELG1-luciferase HEK293T cells; Potency, µM (titrated, usually from 46 µM), usual class: activators; hit rate 1.3% among 330,000; HEK293T ELG1-luciferase reporter, luminescence, 16 h; note: nearly all actives have a fitted effect of over 60% in size
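DMSO vehicle served as control against compound-treated ELG1-luciferase HEK293T cells; exposure lasted 16 hr at 37 °C and 5% CO2, followed by ONE-Glo luminescence detection after 30 min.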
ELG1 DNA repair: blocks ELG1-dependent DNA repair in HEK293T cells; Potency, µM (doses to about 46.1 µM), hits mostly inhibitors; hit rate 2.3% among 330,000; HEK293T ELG1-luciferase reporter, luminescence, 16 h; DNA damage induced by 5-fluorouridine; note: nearly all actives have a fitted effect of over 55% in size
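Quantitative HTS, concentration-response format. 2,000 cells/well co-treated with 5-fluorouridine and compound, 16 hr in 5% CO2 at 37 °C; ONE-Glo luminescence read after 30 min.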
Rab9 prom act: activates the Rab9 promoter; Huh7 Rab9 promoter-luciferase reporter, luminescence, 24 h; Potency, µM (series often up to 9.22 µM), most hits filed as activators; hit rate 2.8% among 320,000; AID 485297; note: nearly all actives have a fitted effect of over 60% in size
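Luminescence from Amplite-detected luciferase (10 minutes, ambient) reports Rab9 promoter activation. Before that, stable Rab9-luciferase Huh7 cells (1500/well, reduced-serum OP-MEM I plus 10% FBS) were exposed to compound for 24 hours at 37C.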
SMN2 splice up: increases expression of the SMN2 splice variant | HEK293 SMN2-luciferase splicing reporter, luminescence, 30-36 h | Potency, µM (top dose mostly 46.1 µM), usual class: activators | hit rate 2.8% among 210,000 | AID 1458; note: nearly all actives have a fitted effect of over 55% in size
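HEK293 cells carry an SMN2 minigene-luciferase reporter in which exon 7 inclusion puts luciferase in frame. Cells were seeded at 2000 cells/well, attached for 10-12 hours, then exposed to compounds for 30-36 hours at 37C before ONE-Glo luminescence.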
ELG1 FLuc counter: luciferase inhibition in cell-free luciferin readout for ELG1 hits; shares compounds with ELG1 DNA repair; cell-free firefly luciferase luminescence counter-screen, ViewLux; Potency, µM (doses to about 46.1 µM), actives largely listed as inhibitors; hit rate 3% among 350; AID 624247
ELG1-Luc inh: confirmation of human ELG1-dependent DNA repair inhibitors; shares compounds with ELG1 DNA repair; HEK293T ELG1-luciferase levels, luminescence; cells co-treated with 5-fluorouridine; hit rate 68% among 670; Potency, µM (doses to about 46.1 µM), hits mostly inhibitors; note: nearly all actives have a fitted effect of over 55% in size
ELG1 MMS Luc: inhibits ELG1-dependent repair under MMS stimulation in HEK293T cells | shares compounds with ELG1 DNA repair | HEK293T luciferase-tagged ELG1 level, MMS stimulated | Potency, µM (highest dose often 46.1 µM), actives largely listed as inhibitors | hit rate 53% among 670; note: nearly all actives have a fitted effect of over 60% in size
ELG1 5-FU: confirmation of ELG1 repair inhibitors: viability with 5FU; 670 tested, under 10 active; shares compounds with ELG1 DNA repair; AID 624250; Potency, µM (titrated, usually from 46.1 µM), usual class: cytotoxic; cell viability with 5-FU, ELG1-dependent repair;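 note: ELG1-luc HEK293T cells cotreated with 5-fluorouridine at 10 µM final; viability measured 16 h after compound addition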
ELG1 MMS cell: confirmation of ELG1 repair inhibitors: viability with MMS; Potency, µM (top dose mostly 46.1 µM), actives largely listed as cytotoxic; Cell viability with MMS, ELG1-dependent DNA repair; shares compounds with ELG1 DNA repair; hit rate 33% among 670; AID 624251;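 note: ELG1-luc HEK293T cells co-treated with 10 µM MMS; viability read 16 h after compound addition; nearly all actives have a fitted effect of over 60% in size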
Cell viab unstim: affects unstimulated cell viability, ELG1 hit counter-screen. cell viability counter-screen, unstimulated, luminescence. hit rate 8% among 900. Potency, µM (titrated, usually from 45.9 µM), actives largely listed as cytotoxic. shares compounds with ELG1 DNA repair;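 note: compound exposure lasted 16 hours before reading; nearly all actives have a fitted effect of over 55% in size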
FLuc biochem: inhibits purified firefly luciferase, counter-screen for ELG1 hits | shares compounds with ELG1 DNA repair | purified firefly luciferase, luminescence counter-screen | Potency, µM (doses to about 57.5 µM), hits mostly inhibitors | hit rate 10% among 350 | AID 624253
Large screens that a line does not name were inactive (follow-up assays come after a bar, where shown). Rows were chosen to be rich in hits. Some 9.4% of all compounds tested hit in one or more screens of this group. Calls come from the whole dose curve; as a rule, active = well fitted curve in the direction sought with a large enough effect; inconclusive = small, poorly fitted or top-dose-only effect, or another doubt; inactive = no such curve, though single readings can be large; an effect the other way counts as inactive or inconclusive.

Cc1cc2cc3c(cc2nc1SCC(=O)N1CCOCC1)OCO3	none (no result: SMN2 splice up) | ELG1 FLuc counter inactive | Cell viab unstim inactive | FLuc biochem inactive
NS(=O)(=O)c1ccc(NC(=O)/C=C/c2cccs2)cc1	ELG1 DNA repair inconclusive (no result: SMN2 splice up)
Cc1csc2ncnc(NCCc3ccccn3)c12	ELG1 DNA repair 1.46µM | ELG1-Luc inh inconclusive | ELG1 MMS Luc 1.58µM | ELG1 5-FU inactive | ELG1 MMS cell 2.23µM | Cell viab unstim inconclusive
CC1CCC(NC(=O)CN2C(=O)NC(C)(C)C2=O)CC1 (centres undefined)	ELG1 genotoxic 0.116µM (no result: SMN2 splice up) | ELG1 FLuc counter inactive | Cell viab unstim inactive | FLuc biochem inactive
CCOc1ccc2cc(C#N)c(SCC(=O)N3CCOCC3)nc2c1	NPC1 prom act 3.98µM, FLuc modulator inconclusive, ELG1 genotoxic 2.59µM, ELG1 DNA repair inconclusive, Rab9 prom act 3.98µM | ELG1 FLuc counter inactive | Cell viab unstim inconclusive | FLuc biochem inactive
C(=N\N(c1ccccc1)c1ccccc1)/c1ccc2c(c1)OCO2	none
Cc1ccc(NC(=O)N(C)c2ccccc2)cc1	FLuc modulator inconclusive, ELG1 DNA repair inconclusive (no result: SMN2 splice up)
COc1ccccc1C(=O)Nc1nc(-c2ccccc2)ns1	FLuc modulator inconclusive (no result: NPC1 prom act, ELG1 genotoxic, ELG1 DNA repair, Rab9 prom act)
c1ccc(SCc2cn(C[C@H]3CC[C@@H]([C@@H]4CC[C@H](Cn5cc(CSc6ccccc6)nn5)O4)O3)nn2)cc1	ELG1 DNA repair 2.1µM (no result: SMN2 splice up) | ELG1-Luc inh 28µM | ELG1 MMS Luc 28µM | ELG1 5-FU inconclusive | ELG1 MMS cell inactive | Cell viab unstim inactive
CC(C)(C)CC(=O)Nc1nnc(SCC(=O)Nc2ccccc2F)s1	ELG1 DNA repair inconclusive
CC(C)Cn1c(N)c(C(=O)COC(=O)CC23CC4CC(CC(C4)C2)C3)c(=O)n(C)c1=O	FLuc modulator inconclusive, ELG1 DNA repair 3.7µM | ELG1-Luc inh 2µM | ELG1 MMS Luc 1.1µM | ELG1 5-FU inactive | ELG1 MMS cell 1µM | Cell viab unstim 16µM
O=C(Nc1ccc(F)cc1)N(Cc1cccs1)Cc1cc2cc3c(cc2[nH]c1=O)OCO3	ELG1 DNA repair 18.4µM | ELG1 FLuc counter inconclusive | ELG1-Luc inh 8.89µM | ELG1 MMS Luc 28.1µM | ELG1 5-FU inactive | ELG1 MMS cell inconclusive | Cell viab unstim inconclusive | FLuc biochem inactive
CCCCC1CCC(C(=O)N2CC(=O)Nc3ccc(Br)cc3C2c2ccc(F)cc2)CC1 (centres undefined)	none (no result: NPC1 prom act, ELG1 genotoxic, ELG1 DNA repair, Rab9 prom act)
Cc1cc(C)n2nc(C(=O)Nc3ccc(S(=O)(=O)N4CCCC4)cc3)nc2n1	none (no result: SMN2 splice up)
